Source: PubChem
D1 ag: activates the human D1 dopamine receptor; P21728; HEK293 T-REx D1 cells, calcium flux, agonist mode; activation, % at 2 µM; hit rate 1% among 360,000; AID 504660; in the data active = activation above about 30%; note: 0% is about no effect
Target sequence (P21728 whole entry, looked up): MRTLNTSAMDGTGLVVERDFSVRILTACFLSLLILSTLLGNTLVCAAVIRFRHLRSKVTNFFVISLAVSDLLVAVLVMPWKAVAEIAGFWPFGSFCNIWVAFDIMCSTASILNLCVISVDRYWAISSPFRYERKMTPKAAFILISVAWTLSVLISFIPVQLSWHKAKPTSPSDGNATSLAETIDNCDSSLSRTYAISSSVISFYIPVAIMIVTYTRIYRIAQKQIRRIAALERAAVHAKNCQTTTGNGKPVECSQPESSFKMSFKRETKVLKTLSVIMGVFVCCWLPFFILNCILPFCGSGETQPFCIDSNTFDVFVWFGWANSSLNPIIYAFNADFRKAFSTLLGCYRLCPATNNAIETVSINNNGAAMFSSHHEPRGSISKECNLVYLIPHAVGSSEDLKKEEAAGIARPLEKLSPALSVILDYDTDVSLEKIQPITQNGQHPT
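Agonism was scored from calcium flux recorded over 180 s (1 read/s) after pintool compound addition, following a 10-cycle baseline. Cells were inducible force-coupled HEK293 TREx D1, plated overnight at 30 C and loaded with no-wash calcium dye.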
D1 antag: human D1 dopamine receptor antagonism; hit rate 3.2% among 360,000; P21728; AID 504652; HEK293 TREx D1 cells, calcium flux, dopamine EC80; hits give low values; activity change, negative = inhibition, % at 10 µM; in the data active = activity change below about -30%; note: % is set by controls: 0 for no effect and ±100 for the full control effect
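Kinetic fluorescence of a calcium dye serves as the read-out. D1-expressing Hek293 Trex cells, induced overnight at 30 C, are exposed to compound for 180 s before an EC80 dopamine addition, then read 180 s further.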
D1 PAM: potentiators of human D1 dopamine receptor | HEK293 TREx D1 cells, calcium flux, dopamine EC20 potentiation | potentiation, % at 10 µM | hit rate 0.036% among 360,000 | AID 504651; in the data active = potentiation above about 30%; note: 0% is about no effect
D3 ag: agonists of human D3 dopamine receptor. D3R DiscoveRx beta-arrestin cells, luminescence, 90 min. max activation, %. hit rate 0.58% among 410,000; in the data active = max activation above about 30%; note: 0% is about no effect
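Cells at 1500/well, incubated overnight, then treated with pinned compounds (dopamine as control) for 90 min at 37 degrees C. DiscoveRx reagent added for 30 - 60 minutes at room temperature; luminescence read.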
D3 antag: blocks the human D3 dopamine receptor. P35462. D3R cells, DiscoveRx beta-arrestin luminescence, antagonist mode; hits give low values. max response, negative = inhibition, %. hit rate 2.5% among 360,000. AID 652054; in the data active = max response below about -50%; inconclusive = no clear call, values can overlap the other calls; note: % is set by controls: 0 for no effect and ±100 for the full control effect
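Cells plated overnight at 1500 cells/well, then exposed to library compounds with dopamine controls for 90 minutes at 37 degrees C. DiscoveRx reagent added for 30–60 minutes at room temperature; luminescence read, quantitative HTS format.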
Active calls of the source: *; u = inconclusive; x = no result shown. In the library only some 6% were active in any assay of this set; here they are far more common.

SMILES	D1 ag	D1 antag	D1 PAM	D3 ag	D3 antag
NCCOc1ccc(C23CC4CC(CC(C4)C2)C3)cc1	126.7*	55.9	35.9*	3.5	35.2
Cc1cccc(-c2nc(C)c(CCNC(=O)c3cccs3)s2)c1	-0.1	2.7	-4.8	4.3	x
COc1ccc(-c2nc(C#N)c(N3CCC(C(N)=O)CC3)o2)cc1	3.2	-5.5	0.2	6.8	38.0
O=C(CSc1nnc(-c2ccc(F)cc2)o1)N1CCCc2ccccc21	0.0	5.6	-2.6	3.3	x
CCc1noc(N)c1C(=O)Nc1ccc(F)c(Cl)c1	1.2	-35.5*	-3.0	-5.4	19.1
CCN(Cc1ccccc1)C(=O)c1oc2ccc(C)cc2c1C	6.2	-1.3	0.8	-3.2	-1.5
CCOC(=O)c1c(C)[nH]c(C(=O)OCC(=O)N(C)C2CCS(=O)(=O)C2)c1C (stereo not drawn)	1.5	x	-0.8	5.7	22.1
O=C1NCCCC1C(=O)N/N=C/c1cccc([N+](=O)[O-])c1 (stereo not drawn)	1.0	-15.6	-1.1	3.0	6.3
OCC(O)CN1CCCC1 (stereo not drawn)	2.7	-31.9*	-0.2	-0.9	-5.7
O=C(N/N=C/c1coc2ccccc2c1=O)c1ccc(Cl)cc1	5.4	1.9	0.5	-22.5	-9.7
CC(C)c1nnc(NC(=O)c2nc(S(=O)(=O)Cc3ccc(F)cc3)ncc2Cl)s1	1.7	-1.0	4.5	-21.9	-60.8*
Nc1ccc(-c2cc(-c3ccc(N)cc3)nc(-c3ccccc3)n2)cc1	2.9	-2.5	-5.5	-5.2	8.2
Cc1c(OC(C)C(=O)NCc2ccccn2)ccc2c3c(c(=O)oc12)CCCC3 (stereo not drawn)	6.7	-36.9*	-7.0	0.5	5.2
O=C(Nc1ccccc1C(=O)O)c1cccc(C(=O)Nc2ccccc2C(=O)O)c1	1.1	-0.6	1.2	30.4*	102.4
Fc1ccc(C2=CC(c3ccco3)n3ncnc3N2)cc1 (stereo not drawn)	12.2	-8.1	3.1	2.0	2.8
Cc1ccc(/C=C2/CNC/C(=C/c3ccc(C)cc3)C2=O)cc1	x	x	x	-4.7	-50.8*
Cc1ccccc1OCC(=O)Nc1ccccc1C(=O)OCc1cc(=O)n2c(C)csc2n1	-0.3	-39.7*	-0.4	9.6	x
Nc1ccccc1CCc1ccccc1N	x	x	x	-5.8	-16.5
CCOC(=O)N1CCN(C(=O)Cc2ccc(C)cc2)CC1	1.4	-5.9	1.2	1.4	-57.7*
Cc1c(C(=O)NCc2ccccc2C(F)(F)F)sc(=O)n1Cc1ccc2ccccc2c1	x	x	x	6.4	5.5
c1cc2c(cc1CN1CCN(C3CCCCCC3)CC1)OCO2	2.3	-18.9	-0.6	-16.0	-51.3*
CC(C)Cn1c(N)c(C(=O)CSc2ccc3c(c2)OCCO3)c(=O)n(C)c1=O	24.4	-32.7*	-7.0	16.0	24.1
COc1ccc([N+](=O)[O-])cc1NC(=O)CCS(=O)(=O)c1ccc(Br)cc1	2.7	-32.7*	-8.2	-15.4	-25.2
Cc1ccc(C2(C)NC(=O)N(CC(=O)N3CCN(S(=O)(=O)c4ccc(Cl)s4)CC3)C2=O)cc1 (stereo not drawn)	23.1	10.8	1.1	-0.2	1.0
CCCSCCCNC(=O)Cn1c(-c2cccs2)cc2ccccc21	0.0	12.3	-1.1	11.2	x
SMILES	D1 ag	D1 antag	D1 PAM	D3 ag	D3 antag
CCOC(=O)c1sc(=S)n(Cc2ccccc2)c1C	6.5	-30.6*	-0.5	-3.8	5.0
CC1CN(C(=O)c2cccc(S(=O)(=O)N3CCN(c4ccccc4)CC3)c2)CC(C)O1 (stereo not drawn)	10.0	-25.2	x	7.6	5.0
Cc1cc2cc(CNC(=O)C3CCCC3)ccc2n1C	1.8	-30.1*	-12.7	-1.6	-6.4
CC12CCC(C(=O)N(CC(=O)O)C1=O)C2(C)C (stereo not drawn)	0.0	-51.8*	4.9	0.5	3.1
COc1cc(CC(=O)OCC(=O)Nc2sccc2C(N)=O)cc(OC)c1OC	11.0	-27.1	-0.8	32.2*	51.5
CCOc1c(Cl)cc(/C=C/C(=O)N(CC)CC(=O)Nc2ccc(NC(C)=O)cc2)cc1OC	8.0	-14.4	-3.5	-8.7	-52.7*
COc1cc(CCC(=O)NCc2ccc3c(c2)CCN3C(=O)c2cccc(C)c2)cc(OC)c1OC	0.4	-18.7	-1.9	-11.2	x
O=C(/C=C/Nc1cccc(F)c1)c1ccco1	-0.2	2.3	-3.5	0.6	-12.3
CC(C)c1ccc(NC(=O)c2cc3sc(Cl)cc3n2C)cc1	7.5	10.1	-4.1	-20.7	x
OC(COc1ccc(OCC(O)CN2CCCCC2)cc1)CN1CCCCC1 (stereo not drawn)	6.2	-0.6	4.5	-4.3	-1.0
Cc1cc([N+](=O)[O-])ccc1NC(=S)NC(=O)Cc1ccccc1	5.8	10.1	-0.9	-18.1	-60.5*
Cc1ccc(/C=C/c2onc(C)c2S(=O)(=O)N2CCC(C(=O)Nc3ccc(C)c(N(C)C)c3)CC2)cc1	3.9	-12.9	-3.2	0.7	x
CC(C#Cc1ccc2c(c1)COc1c3ccccc3nn1-2)OC(C)(C)C (stereo not drawn)	1.6	0.8	-1.7	52.2*	82.2
CC(C)CCN1C(Nc2ccccc2)=NC[C@@H]1CC(C)C	4.0	0.7	4.2	-1.3	17.7
O=C(COc1ccccc1F)NC1CCN(Cc2ccccc2)CC1	2.3	2.9	-5.3	-45.1	-64.6*
CCN1CCN(c2c(S(=O)(=O)c3ccc(OC)cc3)cnc3cc(OC)c(OC)cc23)CC1	0.2	-40.3*	-8.7	-2.0	x
CC(C)c1cc(C(=O)NCc2ccc(F)cc2)no1	-0.2	-8.7	1.2	5.4	x
O=C(NCCCN1CCN(c2cccc(Cl)c2)CC1)C1CCC(=O)N1Cc1ccccc1Cl (stereo not drawn)	11.2	-38.3*	-9.8	-3.6	u
COc1ccc(CC(C)N2CCN(c3ccccc3OC)CC2)cc1OC (stereo not drawn)	4.7	-0.4	-7.8	-37.1	-92.8*
COC(=O)CCCC(=O)N1CCCC(C(=O)c2ccc(-c3ccccc3)cc2)C1 (stereo not drawn)	4.0	-30.0*	-8.6	0.6	-9.6
CCCCn1c(N)c(N(Cc2ccccc2OC)C(=O)c2c(CC)noc2C)c(=O)[nH]c1=O	1.0	-44.2*	4.6	-1.6	5.0
CC12CCC(C(=O)N(CSC(=S)N/N=C\c3ccccc3)C1=O)C2(C)C (stereo not drawn)	4.9	1.0	-0.5	4.8	-69.1*
Cc1ccc2c(CNCc3cccs3)c(C(=O)O)n(Cc3ccc(F)cc3)c2c1	0.4	35.3	1.4	-4.6	x
O=C(C1COc2ccccc2O1)N1CCN(c2nc3ccc([N+](=O)[O-])cc3s2)CC1 (stereo not drawn)	5.7	-23.6	0.5	-6.2	10.1
COc1ccc(NC(=O)CCN2CCCCCC2)c(OC)c1	2.3	-13.1	-1.6	-23.8	-55.1*
Cn1nc(C(=O)Nc2cccc(S(=O)(=O)N3CCCCC3)c2)c2ccccc2c1=O	6.8	10.0	-3.9	14.8	18.0
COc1ccc(-c2nc(C#N)c(NCCN(C)C)o2)cc1	x	x	x	-8.4	-61.3*
